An excerpt weighted towards active compounds, which were near 1.7% of everything screened.
TRHR enhancer: TRH receptor (human) allosteric enhancement; enhancement, % at 2 µM; TRHR cells, fluo-8 calcium fluorescence, EC20 TRH enhancement; 360,000 tested, 0.66% active; in the data active means enhancement above about 30%; further: 0% is about no effect
Target sequence (P34981 whole entry, looked up): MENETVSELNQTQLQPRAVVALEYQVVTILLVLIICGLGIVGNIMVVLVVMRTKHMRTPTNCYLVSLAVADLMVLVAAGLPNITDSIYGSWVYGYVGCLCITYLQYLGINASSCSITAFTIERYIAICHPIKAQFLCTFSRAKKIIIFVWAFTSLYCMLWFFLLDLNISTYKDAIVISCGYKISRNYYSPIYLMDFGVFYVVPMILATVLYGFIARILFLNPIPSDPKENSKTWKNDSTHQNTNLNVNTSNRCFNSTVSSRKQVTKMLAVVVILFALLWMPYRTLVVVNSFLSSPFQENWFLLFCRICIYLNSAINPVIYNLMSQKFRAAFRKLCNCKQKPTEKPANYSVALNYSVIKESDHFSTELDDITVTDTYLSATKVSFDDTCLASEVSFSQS
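TRHR-expressing cells loaded with fluo-8 calcium dye were read kinetically (ex 480/em 530) during compound addition, then stimulated with an EC20 of TRH (10 nM final). Enhancement of the Gq-mediated intracellular calcium response was scored.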
KCNH2 WT inh: inhibitors of human wildtype KCNH2 potassium channel; Q12809; U2OS, BacMam KCNH2, thallium flux FluxOr; stronger effect = lower value; activity change, % at 1.84 µM; 340,000 tested, 0.37% active;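 active means maximum activity change below -70%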; further: on the % scale 0 is the no-effect control and ±100 the full control effect
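U2OS cells were transduced with wild-type KCNH2 virus (2.03 x 10^8 / mL) for 4 h at room temperature, then cultured overnight at 37 C. Thallium flux was read with FluxOr dye. Rate constants were normalized to DMSO controls.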
KCNH2 3.1 inh: KCNH2 3.1 (human) potassium channel inhibition | 340,000 tested, 0.95% active | U2OS KCNH2 3.1, thallium flux FluxOr; stronger effect = lower value | activity change, % (tested at about 1.8 µM);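 active means maximum activity change below -70%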;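 further: thallium influx rate constant from kinetic fluorescence after stimulation buffer; on the % scale 0 is the no-effect control and ±100 the full control effect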
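FluxOr-based Tl+ influx in U2OS cells transduced with KCNH2 3.1 virus; rate constants normalized to DMSO controls.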
TRHR agonist: TRH receptor (human) agonism; TRHR cells, calcium flux fluo-8, FDSS agonist mode; activation, % at 2 µM; 360,000 tested, 0.18% active; AID 493084; in the data active means activation above about 30%; further: 0% is about no effect
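Steps: seed TRHR cells overnight; add fluo-8 no-wash Ca dye, RT 30 min–1.5 h; record 10 s baseline; pin-transfer compounds; monitor fluorescence 1 cycle/s for the agonist window. Calcium increases flag candidate agonists.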
TRPML1 agonist: activates the human TRPML1 channel. TRPML1-expressing cells, Ca2+ dye fluorescence, FDSS. Q9GZU1. activation, % (no concentration beside the values). 410,000 tested, 0.12% active; in the data active means activation above about 50%; further: 0% is about no effect
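Cells: TRPML1-DL, 1X Tet inducer, ~16 h at 37 degrees C/5% CO2. Dye: ABD Ca8 no-wash + quencher, 45-90 min RT. Read: 10 s baseline, compound add, 110 s agonist phase; 54-4 EC80 (4uM final), 110 s antagonist phase.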
TRPML1 inh: inhibitors of human TRPML1 channel | Q9GZU1 | TRPML1-inducible cells, Ca2+ dye fluorescence, FDSS; stronger effect = lower value; inhibition of EC80 agonist-evoked calcium signal | activity change, negative = inhibition, % (concentration not given with the values) | 390,000 tested, 0.02% active | AID 624415; in the data active means activity change below about -50%;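 further: stimulus is agonist 54-4 at its EC80 concentration; on the % scale 0 is the no-effect control and ±100 the full control effect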
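Tet-induced TRPML1-DL cells loaded with Ca8 no-wash calcium dye were read kinetically on FDSS. Compound addition was followed by EC80 agonist 54-4 (4 uM final); inhibition was read over 110 s.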
The depositor's hits bear a star; u = inconclusive; x = no result given.

SMILES | TRHR enhancer | KCNH2 WT inh | KCNH2 3.1 inh | TRHR agonist | TRPML1 agonist | TRPML1 inh
C=CCn1c(SCC(=O)N2CCN(C(=O)c3ccco3)CC2)nc2sc(CC)cc2c1=O | -15 | -109* | u | 0 | 2 | 14
COc1ccccc1NC(=O)c1ccc(-c2nn(C)c(=O)c3ccccc23)cc1 | -11 | -1 | 34 | -2 | 2 | 1
O=C(Cn1c(SCc2cccc(F)c2)nc2cccnc21)Nc1ccc(F)c(Cl)c1 | 6 | x | x | 1 | 0 | 17
CC(C)C[C@@H](CN)NC(=O)c1nc[nH]c1C(=O)N[C@@H](C)C(=O)CNC[C@H](C)NC(=O)c1nc[nH]c1C(=O)N[C@@H](C)C(=O)O | x | 3 | -4 | x | -1 | 20
CC(C)(C)C1CCc2c(sc(NC(=O)C3c4ccccc4Oc4ccccc43)c2C(N)=O)C1 (centres undefined) | 11 | x | x | 0 | 0 | -15
COc1ccc(S(=O)(=O)N2CCCC(C(=O)N3CCN(Cc4ccccc4)CC3)C2)cc1Cl (centres undefined) | x | 13 | -1 | x | -1 | -3
C[N+](C)(C)CC(O)CC(=O)O (centres undefined) | -3 | -295* | 14 | 0 | -1 | 7
C[C@H](CO)N1C[C@H](C)[C@@H](CN(C)C(=O)Nc2ccc(C(F)(F)F)cc2)Oc2c(NC(=O)CCC(F)(F)F)cccc2C1=O | x | -6 | -2 | x | 0 | -5
Cc1cc(-c2nn(-c3ccccc3F)cc2CN2CCN(c3ccncc3)CC2)c(C)s1 | 6 | -137* | -136* | -1 | 1 | 4
O=Cc1cc(Cl)ccc1OCCN1CCC(Cc2ccccc2)CC1 | 13 | u | -105* | 1 | 1 | 42
COc1ccccc1C1CCN(Cc2ccc(C)cc2)CC1 | 20 | 39 | -84* | -2 | -1 | 7
C[C@@H](CN1CCC(Cc2ccccc2)CC1)[C@@H](O)c1ccc(O)cc1 | -2 | 37 | -217* | 1 | 0 | 1
CC(=O)c1ccc(NC(=S)Nc2cccc(S(=O)(=O)Nc3c(C)n(C)n(-c4ccccc4)c3=O)c2)cc1 | -2 | 7 | -10 | 3 | -1 | 52
COc1ccc(OC)c(S(=O)(=O)N2CCC(c3nc4ccccc4[nH]3)CC2)c1 | -10 | 46 | -6 | 1 | 3 | 2
Brc1ccc(-c2ccc(/C=N/Nc3nc(N4CCOCC4)nc(N4CCOCC4)n3)o2)cc1 | 1 | -5 | -95* | -1 | 0 | -11
CC(C)C[C@H]1CN=C(Nc2ccccc2)N1CCc1ccc(F)cc1 | -21 | 53 | u | 39* | u | 6
CCCCc1nc2cc(C(=O)N3CCN(c4nc(C)cnc4C)CC3)ccc2o1 | -3 | -5 | -77* | -1 | 2 | 18
COc1cc2nc(N3CCCCC3)nc(NC(C)C)c2cc1OC | x | x | x | x | -1 | x
Cc1ccccc1COc1ccc(/C=N/NC(=O)c2nnn(-c3nonc3N)c2CN2CCC(C)CC2)cc1 | 2 | -5 | u | 1 | 1 | -12
O=C(c1cccnc1)N1CCN(c2ccc([N+](=O)[O-])cc2Cl)CC1 | 1 | 9 | -120* | 0 | 0 | -2
CC1CCCN(C(=O)CNS(=O)(=O)c2cccs2)C1 (centres undefined) | 2 | 0 | -5 | 0 | 0 | 0
CCOc1ccc2nc(NC(=O)c3cccc(-c4cc5ccccc5oc4=O)c3)sc2c1 | -5 | 14 | -10 | 0 | 0 | 7
CN(C)CCNC(=O)/C(=C/c1ccc(-c2cccc(Cl)c2)o1)NC(=O)c1ccccc1 | -1 | 1 | -2 | 0 | 0 | 8
COc1cc(Nc2nc3ccccc3nc2NS(=O)(=O)c2ccc([N+](=O)[O-])cc2)cc(OC)c1OC | 5 | 6 | -33 | 0 | 119* | u
O=C(NCc1ccccc1)C1CCN(S(=O)(=O)N2CCOCC2)CC1 | -2 | -2 | 7 | 0 | 0 | 2
SMILES | TRHR enhancer | KCNH2 WT inh | KCNH2 3.1 inh | TRHR agonist | TRPML1 agonist | TRPML1 inh
O=S(=O)(c1ccc2ccccc2c1)N1CCCCCC1 | 31* | -1 | -2 | -1 | 0 | 10
Cc1ccc(C(=O)CSc2nc(N)cc(=O)[nH]2)cc1 | -5 | -10 | 1 | 0 | 0 | 2
Cc1ccc(/C=N\NC(=O)Cn2nnc3ccccc32)o1 | 33* | 1 | -12 | 0 | 3 | 0
O=C(NCc1ccco1)/C(=C/c1ccccc1)NC(=O)c1ccco1 | 0 | -92* | -2 | 2 | 1 | 11
Cc1cc(N/C=C\c2nnnn2-c2ccc(F)cc2)no1 | -1 | -121* | 6 | 0 | 2 | 4
Cc1ccc(C(=O)c2cn(Cc3ccccc3)c3nc(C)ccc3c2=O)cc1 | 1 | x | x | 0 | -1 | 8
CCn1cc(Cl)c(C(=O)NNC(=O)CCn2ccc([N+](=O)[O-])n2)n1 | 0 | -3 | 6 | 1 | 0 | 11
CC(=O)Nc1ccc(SCC(CC(C)C)N2CCN(C)CCC2=O)cc1 (centres undefined) | x | x | x | x | 0 | 9
COc1ccc(CNCCC(c2ccc(OC(C)C)cc2)c2ccccc2OC)cc1OC (centres undefined) | 1 | -45 | -82* | 7 | 1 | 17
CC1(C(=O)O)CCCN1C(=O)c1ccco1 (centres undefined) | x | x | x | x | 0 | -9
c1ccc(C[C@H]2CN=C(Nc3ccccc3)N2CCCC2CCCC2)cc1 | 0 | -93* | -96* | 1 | 0 | -4
COc1cc(C2CC(=O)OC3=C2C(=O)CC(C)(C)C3)cc(OC)c1OC (centres undefined) | 33* | -9 | -1 | 0 | -1 | 6
COc1cc(/C=C2\SC(=S)N(NC(=O)c3ccc(O)cc3)C2=O)ccc1O | -1 | 2 | 3 | 48* | u | 25
CC(C)(C)OC(=O)CNC(=O)c1nc[nH]c1C(=O)N1CCc2ccccc2C1 | 3 | 7 | -71* | 0 | 0 | -12
CCC(C)[C@@H](CN)NCC1(c2ccccc2)CC1 (some centres undefined) | 1 | -10 | 3 | 0 | 0 | 38
O=C(NC(=S)Nc1ccc(F)cc1)c1ccc2c(c1)OCCO2 | 33* | -12 | 11 | 1 | 4 | -14
CC(C)[C@H](NC(=O)c1ccco1)C(=O)N(C)Cc1ccc(C(F)(F)F)cc1 | -6 | -1 | -2 | 0 | -1 | -3
